In PubChem BioAssay AID624021 (National Center for Advancing Translational Sciences (NCATS), 2012):
Inconclusive results are not listed. Calls come from the whole dose curve; as a rule, active = well fitted curve in the direction sought with a large enough effect; inconclusive = small, poorly fitted or top-dose-only effect, or another doubt; inactive = no such curve, though single readings can be large or run the other way.

Biological target: Isocitrate dehydrogenase [NADP] cytoplasmic (Homo sapiens) (UniProt O75874)
Test: qHTS for Inhibitors of mutant isocitrate dehydrogenase 1 (IDH1): WT assay for probe SAR
Settings: WT IDH1 enzyme, NADPH diaphorase/resazurin fluorescence; series mostly up to 100 µM; activity change, negative = inhibition: at the top concentration
Description: Malignant glioblastomas (WHO grade IV), including primary and secondary glioblastomas, are among the most lethal with a median survival of one year, and unfortunately they are also the most prevalent type of brain tumors. By and large the standard of care of gliomas remains the use of the oral alkylating agent temozolomide and radiotherapy following surgical tumor resection. There is an urgent unmet medical need for novel therapeutics for gliomas. IDH mutations occur in up to 70% of grade II-IV secondary glioblastomas, and IDH1 R132H is the most prevalent mutation. […] Wild-type (WT) IDH1 catalyzes the conversion of isocitrate to -ketoglutarate with the concomitant reduction of NADP+ to NADPH. In contrast, IDH1 R132H catalyzes the conversion of -ketoglutarate to 2-hydroxyglutarate (2-HG) with the concomitant oxidation of NADPH to NADP+ [5]. Recently, a second significant advancement for the field was the finding that IDH is an oncogene, and that its metabolic product 2-HG may contribute to the pathogenesis of IDH-mutated cancers. […] Although this link to cancer is tantalizing, the direct evidence of how 2-HG drives pathogenesis of gliomas and AML remains a subject of further research. The goal of this selectivity assay is to identify small-molecule inhibitors of WT IDH1 using a biochemical assay that measures product NADPH production through the use of a diaphorase/resazurin-coupled system. Inhibition of the WT IDH1 enzymatic reaction leads to a decrease in the amount of NADPH relative to a DMSO control and a concomitant decrease in the fluorescence of the diaphorase/resazurin enzyme product resorufin at 590 nm. Compounds were screened as concentration-titration series that ranged from 100 microM to 5 nM. NIH Molecular Libraries Probe Production Network [MLPCN] NIH Chemical Genomics Center [NCGC] MLSCN Grant: R03 DA032129 PI Name: Dr. Lenny Dang
Compounds or DMSO were dispensed into black, solid 96-well plates at 1 microL/well. Then, 40 microL/well enzyme buffer was dispensed in 20 mM Tris buffer, pH 7.5, containing final concentrations of 10 mM MgCl2, 20 mM NaCl, 0.05% BSA, 2 mM beta-ME and […] WT IDH1. These were incubated at RT for 60 minutes. The substrate and detection buffer (10 microL; 20 mM Tris buffer, pH 7.5, containing final concentrations of 10 mM MgCl2, 20 mM NaCl, 0.05% BSA, 0.05 mM NADP+, 0.00053 mM diaphorase, 0.04 mM resazurin and 0.07 mM isocitrate) was added to start the enzymatic reaction. The reaction progressed for 30 minutes at RT and which point 25 microL/well of 2% SDS was added as a stop solution. Following 1 minute of shaking on an oribital shaker, the fluorescence intensity was monitored on a Spectramax M5 plate reader (Ex 544, Em 590, bodipy filter). The %Activity was determined from the corrected fluorescence values. As no specific WT IDH1 inhibitors have been identified in the literature, 1x (0.65 nM) and 0x WT IDH1 enzyme controls (untreated) were included to normalize %Activity of identified inhibitors; 0x enzyme values corresponded to 100%Activity (full inhibition), while 1x WT IDH1 enzyme values were used to normalize 0%Activity (no inhibition ). Concentration-response curves were fitted to the signals arising from the resulting fluorescence. The concentration-response curves were then classified based on curve quality (r2), response magnitude and degree of measured activity, and compounds were subsequently categorized based on their curve class. […] Keywords: Isocitrate dehydrogenase, IDH1, IDH1 R132H, 2-HG, 2-hydroxyglutarate, AML, glioma, MLSMR, MLPCN, NIH Roadmap, qHTS, NCGC

Chain of Isocitrate dehydrogenase [NADP] cytoplasmic (Homo sapiens) (O75874 whole entry, looked up): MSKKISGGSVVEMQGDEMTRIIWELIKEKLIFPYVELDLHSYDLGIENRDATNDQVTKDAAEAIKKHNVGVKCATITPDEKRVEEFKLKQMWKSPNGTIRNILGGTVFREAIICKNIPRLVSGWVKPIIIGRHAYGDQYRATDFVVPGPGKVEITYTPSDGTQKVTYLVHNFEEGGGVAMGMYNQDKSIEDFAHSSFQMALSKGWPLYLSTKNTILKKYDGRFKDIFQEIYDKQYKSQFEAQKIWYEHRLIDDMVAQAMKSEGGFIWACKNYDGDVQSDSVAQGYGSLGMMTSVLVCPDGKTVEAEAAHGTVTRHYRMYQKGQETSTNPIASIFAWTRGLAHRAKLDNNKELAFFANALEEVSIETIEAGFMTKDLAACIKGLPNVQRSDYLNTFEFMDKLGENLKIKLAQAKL

Activity change, negative = inhibition, inactive:
O=C(NC1CCCC1)C(c1ccccc1)N(C(=O)Cc1cccs1)c1cccc(F)c1 (configuration not stated) -6.55%, Cc1ccccc1C(C(=O)NC1CCCCC1)N(C(=O)CNS(=O)(=O)c1ccccc1)c1cccc(F)c1 (configuration not stated) -28.3%, COc1ccc(C(C(=O)NC2CCCC2)N(C(=O)Cc2cccs2)c2cccc(F)c2)cc1OC (configuration not stated) -4.45%, Cc1ccccc1C(C(=O)NC1CCCC1)N(C(=O)Cc1cccs1)c1ccccc1F (configuration not stated) -15%, COc1ccc(N(C(=O)C2COc3ccccc3O2)C(C(=O)NC2CCCCC2)c2ccccc2)cc1OC (configuration not stated) -23.7%, Cc1ccccc1C(C(=O)N(C)C1CCCCC1)N(C(=O)Cc1cccs1)c1cccc(F)c1 (configuration not stated) -5.27%, COc1cccc(N(C(=O)Cc2cccs2)C(C(=O)NC2CCCC2)c2ccccc2)c1 (configuration not stated) -5.76%, Cc1ccccc1C(C(=O)NCc1ccccc1)N(C(=O)Cc1cccs1)c1cccc(F)c1 (configuration not stated) -2.69%, O=C(NC1CCCCC1)C(c1ccncc1)N(C(=O)Cc1cccs1)c1cccc(F)c1 (configuration not stated) -7.26%, Cc1ccccc1C(C(=O)NC1CCCC1)N(C(=O)Cc1cccs1)c1ccccc1 (configuration not stated) -12.6%, COc1ccccc1CN(C(=O)Cc1cccs1)C(C(=O)NC1CCCCC1)c1ccccc1F (configuration not stated) -8.28%, O=C(NC1CCCCC1)C(C1CCCC1)N(C(=O)Cc1cccs1)c1cccc(F)c1 (configuration not stated) -4.81%, Cc1ccccc1C(C(=O)NC1CCCCC1)N(C(=O)Cc1cccs1)C(C)C (configuration not stated) -0.19%, Cc1ccc(C(C(=O)NC2CCCC2)N(C(=O)Cc2cccs2)c2cccc(F)c2)o1 (configuration not stated) -4.68%, Cc1ccccc1C(C(=O)NC(C)(C)C)N(C(=O)Cc1cccs1)c1cccc(F)c1 (configuration not stated) -7.04%, COc1cccc(C(C(=O)NC2CCCCC2)N(C(=O)c2cccs2)c2ccc3c(c2)OCO3)c1 (configuration not stated) -13.6%, COc1ccc(N(C(=O)Cc2cccs2)C(C(=O)NC2CCCC2)c2ccccc2C)cc1OC (configuration not stated) -8.38%, Cc1ccccc1C(C(=O)NC1CCCCC1)N(C(=O)c1ccccn1)c1cccc(F)c1 (configuration not stated) -8.53%, O=C(NC1CCCC1)C(c1cccs1)N(C(=O)Cc1cccs1)c1cccc(F)c1 (configuration not stated) -4.71%, COc1ccc(N(C(=O)Cn2cnc3ccccc32)C(C(=O)NC2CCCCC2)c2ccccc2)cc1 (configuration not stated) -10.3%, Cc1nc(C)c(C(=O)N(c2cccc(F)c2)C(C(=O)NC2CCCCC2)c2ccccc2)s1 (configuration not stated) -3.93%, COc1cc(OC)cc(N(C(=O)Cc2cccs2)C(C(=O)NC2CCCC2)c2ccccc2C)c1 (configuration not stated) -4.77%
